From PubChem BioAssay
Rows were chosen to be rich in hits. Some 21% of all compounds tested hit in one or more screens of this group.
DT40 TDP1 no CPT: qHTS for Inhibitors of human tyrosyl-DNA phosphodiesterase 1 (TDP1): qHTS in cells in absence of CPT; DT40 Tdp1-/- hTDP1 cells, no CPT, ATP luminescence, 48 h; Potency, µM (top dose mostly 46.2 µM), for the others: top-dose activity change, negative = growth inhibition, hits mostly inhibitors; AID 686978, 2013; actives 15% (n = 420,000); further: potency means the concentration at half of the fitted maximal effect; nearly all actives have a fitted effect of over 55% in size
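Readout: luminescence from CellTiter-Glo after 30 min in the dark at RT. Cells: DT40 Tdp1-/- with stable hTDP1, 400/well. Exposure: compounds alone, ≥48 hr, 37 °C.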
IL-1B inflam inh: inhibitors of inflammasome signaling (IL-1 beta secretion); THP-1 LPS/ATP IL-1B secretion, AlphaLISA, 16 h; stronger effect = lower value; activity change, % at 57.5 µM; actives 4.7% (n = 360,000); in the data active means activity change below about -50%; inconclusive means mostly about -30% to -49%
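Secreted IL-1B measured by AlphaLISA bead assay after 16 h compound exposure of THP-1 cells; compounds (final up to 57.5 uM) added 1 h before LPS (250 ng/mL) and ATP (1.25 mM) stimulation; lower signal means less secretion.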
TDP1 cell CPT: DT40-hTDP1 cell growth loss with CPT | chicken DT40 Tdp1-/-;hTDP1 cells + 20 nM CPT, ATP luminescence, 48 h | Potency, µM (series often up to 46.2 µM), for inactives: top-dose activity change, negative = growth inhibition, actives largely listed as inhibitors | actives 12% (n = 420,000) | AID 686979; further: potency means the concentration at half of the fitted maximal effect; nearly all actives have a fitted effect of over 55% in size
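Cell growth measured by CellTiter-Glo luminescence after a minimum 48 h, 37 C compound exposure with 20 nM CPT in Tdp1-knockout DT40 cells stably expressing hTDP1, seeded 400/well; qHTS titration format.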
ELG1 repair inh: inhibitors of ELG1-dependent DNA repair in HEK293T cells; HEK293T ELG1-luciferase reporter, luminescence, 16 h; DNA damage induced by 5-fluorouridine; Potency, µM (doses to about 46.1 µM), for inactives: at the top dose activity change, negative = inhibition, usual class: inhibitors; actives 2.3% (n = 330,000); further: potency means the concentration at half of the fitted maximal effect; nearly all actives have a fitted effect of over 55% in size
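Reporter activity after DNA damage by 5-fluorouridine is monitored. Compound-treated cells incubate 16 hr at 37 °C, then ONE-Glo is added for 30 min before luminescence reading.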
Gal4-VP16 FLuc: Gal4-VP16 reporter inhibition counter-screen; Drosophila S2 Gal4-VP16 UAS-luciferase, luminescence, 20 h; Potency, µM (highest dose often 53.6 µM), for inactives: at the top dose activity, negative = inhibition, usual class: inhibitors; actives 3.5% (n = 310,000);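 further: Gal4-VP16 expression switched on by copper sulfate through the metallothionein promoter; potency means the concentration at half of the fitted maximal effect; nearly all actives have a fitted effect of over 50% in size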
RORgamma inh: inhibitors of mouse ROR gamma transcriptional activity; Potency, µM (highest dose often 53.6 µM), for the others: at the top dose activity change, negative = inhibition, hits mostly inhibitors; Drosophila S2 Gal4-RORgamma UAS-luciferase reporter, 20 h; AID 2551; actives 5.4% (n = 310,000); P51450; further: potency means the concentration at half of the fitted maximal effect; nearly all actives have a fitted effect of over 60% in size
Target sequence (P51450 whole entry, looked up, the tested form may be a part): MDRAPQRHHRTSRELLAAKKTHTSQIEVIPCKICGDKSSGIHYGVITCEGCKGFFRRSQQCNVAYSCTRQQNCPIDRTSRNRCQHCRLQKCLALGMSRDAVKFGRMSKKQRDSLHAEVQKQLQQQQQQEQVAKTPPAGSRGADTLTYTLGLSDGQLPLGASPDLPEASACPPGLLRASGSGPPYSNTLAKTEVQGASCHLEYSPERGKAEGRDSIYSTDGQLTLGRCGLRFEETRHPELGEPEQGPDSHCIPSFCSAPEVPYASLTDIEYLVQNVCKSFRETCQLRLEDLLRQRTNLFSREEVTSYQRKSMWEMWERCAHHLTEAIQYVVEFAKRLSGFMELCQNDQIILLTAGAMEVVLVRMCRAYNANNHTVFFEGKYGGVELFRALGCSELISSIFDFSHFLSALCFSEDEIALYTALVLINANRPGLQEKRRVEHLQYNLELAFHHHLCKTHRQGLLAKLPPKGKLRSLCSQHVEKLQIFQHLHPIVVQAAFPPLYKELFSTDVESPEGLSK
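Luciferase reporter read in Schneider cells carrying Gal4-RORγ (mouse) and UAS-Photinus luciferase; cells given compound 1 h before 700 uM copper sulfate induction, then incubated 20 h at ambient temperature.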
* hit, by the source's call. Unless noted, the call rests on the fitted dose curve; in most records, active means well fitted curve in the direction sought with a large enough effect; inconclusive means small, poorly fitted or top-dose-only effect, or another doubt; inactive means no such curve, though single readings can be large; an effect the other way counts as inactive or inconclusive. On the % scale 0 is the no-effect control and ±100 the full control effect.

`Cc1ccc(S(=O)(=O)N2CCN(c3nn(C)c(=O)n(C)c3=O)CC2)cc1C` gave DT40 TDP1 no CPT inconclusive, IL-1B inflam inh -2, TDP1 cell CPT 7.3µM* and ELG1 repair inh inconclusive.
Screening COc1cccc(CNc2nc(-c3cccnc3)nc3ccccc23)c1 returned DT40 TDP1 no CPT inconclusive, IL-1B inflam inh -93*, TDP1 cell CPT inconclusive, ELG1 repair inh inconclusive, Gal4-VP16 FLuc -4% and RORgamma inh 0%.
Screening O=C(Nc1ccnn1C1CCN(Cc2cc(Cl)ccc2O)CC1)C1CC1 returned DT40 TDP1 no CPT -23%, IL-1B inflam inh 39, TDP1 cell CPT inconclusive, ELG1 repair inh -5%, Gal4-VP16 FLuc -5% and RORgamma inh 7%.
Screening CCOC1(OCC)OC(c2ccccc2)=C(C#N)C(C=Cc2ccccc2)C1(OCC)OCC (configuration not stated) returned DT40 TDP1 no CPT 21µM*, IL-1B inflam inh -6 and TDP1 cell CPT inconclusive.
`CC(=O)SCC(CC(=O)c1ccc(C)cc1)C(=O)O` (configuration not stated) gave DT40 TDP1 no CPT -1% and TDP1 cell CPT 8%.
For CCOc1ccc(OCc2cccc(C(=O)O)c2)cc1 the results were DT40 TDP1 no CPT 8.2µM*, IL-1B inflam inh 8, TDP1 cell CPT 15µM*, ELG1 repair inh inconclusive, Gal4-VP16 FLuc inconclusive and RORgamma inh 1.6µM*.
For COc1ccccc1/C=C1\SC(=O)N(CCC(=O)NCCCn2ccnc2)C1=O the results were DT40 TDP1 no CPT inconclusive, IL-1B inflam inh -9, TDP1 cell CPT inconclusive, ELG1 repair inh -25%, Gal4-VP16 FLuc 0% and RORgamma inh -42%.
`O=C1[C@H]2CCC=C[C@H]2[C@H](c2cccc(Br)c2)N1Cc1ccccc1` gave DT40 TDP1 no CPT 13µM*, IL-1B inflam inh 14, TDP1 cell CPT inconclusive, ELG1 repair inh -2%, Gal4-VP16 FLuc -3% and RORgamma inh -27%.
Screening C/C=C\C=C/C(=O)Nc1cccc(C2=NOC3(C2)C[C@@H](C(N)=O)N(C(=O)c2ccccc2)C3)c1 (some centres not stated) returned ELG1 repair inh 23%, Gal4-VP16 FLuc 2% and RORgamma inh 27%.
`CC(=O)Nc1ccc(OCCOc2ccc(/C=C3/C(=N)N4C=CSC4=NC3=O)cc2)cc1` gave DT40 TDP1 no CPT 10µM*, IL-1B inflam inh 54, TDP1 cell CPT 21µM*, ELG1 repair inh 9%, Gal4-VP16 FLuc -4% and RORgamma inh inconclusive.
`O=[N+]([O-])c1cccc2[nH]cnc12` gave DT40 TDP1 no CPT -2% and TDP1 cell CPT 1%.
CCC1CCCCN1Cc1cc(OC)c(O)c([N+](=O)[O-])c1 (configuration not stated) was read as DT40 TDP1 no CPT -2%, IL-1B inflam inh 0, TDP1 cell CPT 6%, ELG1 repair inh -6%, Gal4-VP16 FLuc -11% and RORgamma inh -10%.
Screening O=C(COC(=O)c1cccnc1Cl)NCc1cccs1 returned DT40 TDP1 no CPT -3%, IL-1B inflam inh -6, TDP1 cell CPT 1%, ELG1 repair inh 19%, Gal4-VP16 FLuc -17% and RORgamma inh 2%.
`COc1ccc2oc(-c3ccc(C)c(NC(=O)c4ccc5c(c4)OCCO5)c3)nc2c1` gave DT40 TDP1 no CPT 16µM* and TDP1 cell CPT inconclusive.
CCC(=O)N1CCC1(C)C(=O)Nc1cccc2cccnc12 (configuration not stated) was read as DT40 TDP1 no CPT -16%, IL-1B inflam inh 2 and TDP1 cell CPT 1%.
